# Source: the supplement of paper PMC8728848
# Only a selection was taken, and the strongest signals are over-represented in it overall.
# B1: MGL6A (Homo sapiens) (protein)
# chain: MTRTYENFQYLENKVKVQGFKNGPLPLQSLLQRLCSGPCHLLLSLGLGLLLLVIICVVGFQNSKFQRDLVTLRTDFSNFTSNTVAEIQALTSQGSSLEETIASLKAEVEGFKQERQAVHSEMLLRVQQLVQDLKKLTCQVATLNNNGEEASTEGTCCPVNWVEHQDSCYWFSHSGMSWAEAEKYCQLKNAHLVVINSREEQNFVQKYLGSAYTWMGLSDPEGAWKWVDGTDYATGFQNWKPGQPDDWQGHGLGGGEDCAHFTPDGRWNDDVCQRPYHWVCEAGLGQTSQESH
# Legend:
# Assay in all cases: glycan array binding signal (z-score within array); higher = stronger binding
# Details in all cases: glycan notation: IUPAC condensed, linker removed; mutation: H262T
# [1] = biological target: Fuc(a1-2)Gal(b1-3)GalNAc(a1-3)[Fuc(a1-2)]Gal(b1-4)Glc
# Summary of the method: (§1)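 Negative Z-scores can be read as non-binding. The Z-score is calculated within each array and then averaged across arrays of one protein sequence at different concentrations or buffers and across linkers. Arrays, 3228 in all, were curated from the Consortium for Functional Glycomics database and kept only where the protein sequence was available.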
# [2] = biological target: Fuc(a1-2)Gal(b1-3)GlcNAc(b1-3)[Gal(b1-4)GlcNAc(b1-6)]Gal(b1-4)Glc
# Summary of the method: as §1
# Fuc(a1-2)Gal(b1-4)GlcNAc = biological target: Fuc(a1-2)Gal(b1-4)GlcNAc
# Summary of the method: as §1
# [3] = biological target: Fuc(a1-2)Gal(b1-4)GlcNAc(b1-6)GalNAc
# Summary of the method: as §1
# [4] = biological target: Fuc(a1-2)Gal6S(b1-3)GlcNAc6S
# Summary of the method: as §1
# Fuc(a1-2)[Gal(a1-3)]Gal = biological target: Fuc(a1-2)[Gal(a1-3)]Gal
# Summary of the method: as §1
# [5] = biological target: Fuc(a1-2)[Gal(a1-3)]Gal(b1-4)GlcNAc(b1-2)Man(a1-3)[Fuc(a1-2)[Gal(a1-3)]Gal(b1-4)GlcNAc(b1-2)Man(a1-6)]Man(b1-4)GlcNAc(b1-4)GlcNAc
# Summary of the method: as §1
# [6] = biological target: Fuc(a1-2)[Gal(a1-3)]Gal(b1-4)[Fuc(a1-3)]Glc
# Summary of the method: as §1
# [7] = biological target: Fuc(a1-2)[GalNAc(a1-3)]Gal(b1-3)GlcNAc(b1-6)GalNAc
# Summary of the method: as §1
# [8] = biological target: Fuc(a1-2)[GalNAc(a1-3)]Gal(b1-4)GlcNAc(b1-2)Man
# Summary of the method: as §1
# [9] = biological target: Fuc(a1-2)[GalNAc(a1-3)]Gal(b1-4)GlcNAc(b1-6)GalNAc
# Summary of the method: as §1
# [10] = biological target: Fuc(a1-2)[GalNAc(a1-4)]Gal(b1-4)GlcNAc
# Summary of the method: as §1
# [11] = biological target: Fuc(a1-2)[GalNAc(b1-3)]Gal
# Summary of the method: as §1
# Fuc(a1-4)GlcNAc = biological target: Fuc(a1-4)GlcNAc
# Summary of the method: as §1
# Gal(a1-3)Gal = biological target: Gal(a1-3)Gal
# Summary of the method: as §1
# [12] = biological target: Gal(a1-3)Gal(b1-3)GlcNAc(b1-6)GalNAc
# Summary of the method: as §1
# [13] = biological target: Gal(a1-3)Gal(b1-4)GlcNAc(b1-2)Man
# Summary of the method: as §1
# [14] = biological target: Gal(a1-3)Gal(b1-4)GlcNAc(b1-6)GalNAc
# Summary of the method: as §1
# [15] = biological target: Gal(a1-4)Gal(b1-4)GlcNAc(b1-2)Man(a1-3)[Gal(a1-4)Gal(b1-4)GlcNAc(b1-2)Man(a1-6)]Man(b1-4)GlcNAc(b1-4)GlcNAc
# Summary of the method: as §1
# [16] = biological target: Gal(b1-3)GlcNAc(b1-6)GalNAc
# Summary of the method: as §1
# [17] = biological target: Gal(b1-3)[Fuc(a1-4)]GlcNAc(b1-2)Man
# Summary of the method: as §1
# Gal(b1-4)Glc6S = biological target: Gal(b1-4)Glc6S
# Summary of the method: as §1
# [18] = biological target: Gal(b1-4)GlcNAc(a1-6)Gal(b1-4)GlcNAc
# Summary of the method: as §1
# [19] = biological target: Gal(b1-4)GlcNAc(b1-2)[Gal(b1-4)GlcNAc(b1-4)]Man(a1-3)[GlcNAc(b1-4)][Gal(b1-4)GlcNAc(b1-2)[Gal(b1-4)GlcNAc(b1-6)]Man(a1-6)]Man(b1-4)GlcNAc(b1-4)GlcNAc
# Summary of the method: as §1
# [20] = biological target: Gal(b1-4)GlcNAc(b1-3)Gal(b1-4)GlcNAc(b1-3)Gal(b1-4)GlcNAc(b1-2)Man(a1-3)[Gal(b1-4)GlcNAc(b1-3)Gal(b1-4)GlcNAc(b1-3)Gal(b1-4)GlcNAc(b1-2)Man(a1-6)]Man(b1-4)GlcNAc(b1-4)GlcNAc
# Summary of the method: as §1
# [21] = biological target: Gal(b1-4)GlcNAc(b1-3)Gal(b1-4)GlcNAc(b1-3)GalNAc
# Summary of the method: as §1
# [22] = biological target: Gal(b1-4)GlcNAc(b1-6)Gal(b1-4)GlcNAc
# Summary of the method: as §1
# [23] = biological target: Gal(b1-4)GlcNAc(b1-6)GalNAc
# Summary of the method: as §1
# [24] = biological target: Gal(b1-4)GlcNAc(b1-6)[Gal(b1-4)GlcNAc(b1-3)]GalNAc
# Summary of the method: as §1
# Gal3S(b1-3)GlcNAc = biological target: Gal3S(b1-3)GlcNAc
# Summary of the method: as §1
# GalNAc(b1-3)GlcNAc = biological target: GalNAc(b1-3)GlcNAc
# Summary of the method: as §1
# [25] = biological target: GlcA3S(b1-3)Gal(b1-4)GlcNAc(b1-3)Gal(b1-4)Glc
# Summary of the method: as §1
# [26] = biological target: GlcNAc(a1-4)Gal(b1-4)GlcNAc
# Summary of the method: as §1
# [27] = biological target: GlcNAc(b1-2)[GlcNAc(b1-6)]Man(a1-6)[GlcNAc(b1-2)Man(a1-3)]Man(b1-4)GlcNAc(b1-4)[Fuc(a1-6)]GlcNAc
# Summary of the method: as §1
# GlcNAc(b1-3)Gal = biological target: GlcNAc(b1-3)Gal
# Summary of the method: as §1
# [28] = biological target: GlcNAc(b1-3)Gal(b1-3)GalNAc
# Summary of the method: as §1
# [29] = biological target: GlcNAc(b1-3)Gal(b1-4)GlcNAc(b1-3)Gal(b1-4)GlcNAc(b1-3)Gal(b1-4)GlcNAc(b1-2)[GlcNAc(b1-3)Gal(b1-4)GlcNAc(b1-3)Gal(b1-4)GlcNAc(b1-3)Gal(b1-4)GlcNAc(b1-6)]Man(a1-6)[GlcNAc(b1-3)Gal(b1-4)GlcNAc(b1-3)Gal(b1-4)GlcNAc(b1-3)Gal(b1-4)GlcNAc(b1-2)Man(a1-3)]Man(b1-4)GlcNAc(b1-4)[Fuc(a1-6)]GlcNAc
# Summary of the method: as §1
# [30] = biological target: GlcNAc(b1-4)GlcNAc(b1-4)GlcNAc(b1-4)GlcNAc(b1-4)GlcNAc(b1-4)GlcNAc
# Summary of the method: as §1
# GlcNAc(b1-6)GalNAc = biological target: GlcNAc(b1-6)GalNAc
# Summary of the method: as §1
# Kdn(a2-3)Gal(b1-3)GalNAc = biological target: Kdn(a2-3)Gal(b1-3)GalNAc
# Summary of the method: as §1
# Kdn(a2-3)Gal(b1-4)GlcNAc = biological target: Kdn(a2-3)Gal(b1-4)GlcNAc
# Summary of the method: as §1
# [31] = biological target: Man(a1-3)[Man(a1-6)]Man(a1-6)[Man(a1-2)Man(a1-3)]Man(b1-4)GlcNAc(b1-4)GlcNAc
# Summary of the method: as §1
# Man(b1-4)GlcNAc = biological target: Man(b1-4)GlcNAc
# Summary of the method: as §1
# [32] = biological target: Neu5Ac(a2-3)Gal(b1-3)GalNAc
# Summary of the method: as §1
# [33] = biological target: Neu5Ac(a2-3)Gal(b1-3)GalNAc6S
# Summary of the method: as §1
# [34] = biological target: Neu5Ac(a2-3)Gal(b1-3)GlcNAc
# Summary of the method: as §1
# [35] = biological target: Neu5Ac(a2-3)Gal(b1-4)GlcNAc(b1-2)Man(a1-3)[Neu5Ac(a2-3)Gal(b1-4)GlcNAc(b1-2)Man(a1-6)]Man(b1-4)GlcNAc(b1-4)GlcNAc
# Summary of the method: as §1
# [36] = biological target: Neu5Ac(a2-3)Gal(b1-4)GlcNAc(b1-6)GalNAc
# Summary of the method: as §1
# [37] = biological target: Neu5Ac(a2-3)Gal6S(b1-4)GlcNAc
# Summary of the method: as §1
# [38] = biological target: Neu5Ac(a2-3)Gal6S(b1-4)[Fuc(a1-3)]GlcNAc
# Summary of the method: as §1
# [39] = biological target: Neu5Ac(a2-3)GalNAc(b1-4)GlcNAc
# Summary of the method: as §1
# [40] = biological target: Neu5Ac(a2-6)Gal(b1-4)GlcNAc(b1-2)Man(a1-6)[Gal(b1-4)GlcNAc(b1-2)Man(a1-3)]Man(b1-4)GlcNAc(b1-4)GlcNAc
# Summary of the method: as §1
# [41] = biological target: Neu5Ac(a2-6)Gal(b1-4)GlcNAc(b1-3)Gal(b1-3)GlcNAc
# Summary of the method: as §1
# [42] = biological target: Neu5Ac(a2-6)Gal(b1-4)GlcNAc(b1-3)Gal(b1-4)GlcNAc(b1-3)[Neu5Ac(a2-6)Gal(b1-4)GlcNAc(b1-3)Gal(b1-4)GlcNAc(b1-6)]GalNAc
# Summary of the method: as §1
# [43] = biological target: Neu5Ac(a2-6)Gal(b1-4)GlcNAc(b1-3)Gal(b1-4)GlcNAc(b1-6)[Gal(b1-3)]GalNAc
# Summary of the method: as §1
# [44] = biological target: Neu5Ac(a2-6)GalNAc(b1-4)GlcNAc6S
# Summary of the method: as §1
# [45] = biological target: Neu5Ac(a2-6)GlcNAc(b1-4)GlcNAc(b1-4)GlcNAc
# Summary of the method: as §1
# [46] = biological target: Neu5Ac9Ac(a2-3)Gal(b1-3)GlcNAc
# Summary of the method: as §1
# [47] = biological target: Neu5Gc(a2-3)Gal(b1-4)GlcNAc
# Summary of the method: as §1
binder,measurement,setting,value
B1,glycan array binding signal (z-score),[1],-0.173
same,glycan array binding signal (z-score),[2],-0.175
same,glycan array binding signal (z-score),Fuc(a1-2)Gal(b1-4)GlcNAc,-0.174
same,glycan array binding signal (z-score),[3],7.25
same,glycan array binding signal (z-score),[4],-0.154
same,glycan array binding signal (z-score),Fuc(a1-2)[Gal(a1-3)]Gal,-0.171
same,glycan array binding signal (z-score),[5],-0.165
same,glycan array binding signal (z-score),[6],-0.177
same,glycan array binding signal (z-score),[7],5.97
same,glycan array binding signal (z-score),[8],-0.176
same,glycan array binding signal (z-score),[9],5.98
same,glycan array binding signal (z-score),[10],4.51
same,glycan array binding signal (z-score),[11],5.17
same,glycan array binding signal (z-score),Fuc(a1-4)GlcNAc,-0.173
same,glycan array binding signal (z-score),Gal(a1-3)Gal,-0.171
same,glycan array binding signal (z-score),[12],7.68
same,glycan array binding signal (z-score),[13],-0.18
same,glycan array binding signal (z-score),[14],7.07
same,glycan array binding signal (z-score),[15],-0.168
same,glycan array binding signal (z-score),[16],6.2
same,glycan array binding signal (z-score),[17],-0.169
same,glycan array binding signal (z-score),Gal(b1-4)Glc6S,-0.172
same,glycan array binding signal (z-score),[18],-0.172
same,glycan array binding signal (z-score),[19],-0.197
same,glycan array binding signal (z-score),[20],-0.169
same,glycan array binding signal (z-score),[21],-0.172
same,glycan array binding signal (z-score),[22],-0.172
same,glycan array binding signal (z-score),[23],3.65
same,glycan array binding signal (z-score),[24],-0.172
same,glycan array binding signal (z-score),Gal3S(b1-3)GlcNAc,-0.208
same,glycan array binding signal (z-score),GalNAc(b1-3)GlcNAc,0.976
same,glycan array binding signal (z-score),[25],-0.178
same,glycan array binding signal (z-score),[26],-0.173
same,glycan array binding signal (z-score),[27],-0.173
same,glycan array binding signal (z-score),GlcNAc(b1-3)Gal,-0.178
same,glycan array binding signal (z-score),[28],-0.166
same,glycan array binding signal (z-score),[29],-0.162
same,glycan array binding signal (z-score),[30],-0.175
same,glycan array binding signal (z-score),GlcNAc(b1-6)GalNAc,5.17
same,glycan array binding signal (z-score),Kdn(a2-3)Gal(b1-3)GalNAc,-0.176
same,glycan array binding signal (z-score),Kdn(a2-3)Gal(b1-4)GlcNAc,-0.161
same,glycan array binding signal (z-score),[31],-0.153
same,glycan array binding signal (z-score),Man(b1-4)GlcNAc,-0.172
same,glycan array binding signal (z-score),[32],-0.16
same,glycan array binding signal (z-score),[33],-0.171
same,glycan array binding signal (z-score),[34],-0.176
same,glycan array binding signal (z-score),[35],-0.123
same,glycan array binding signal (z-score),[36],6.48
same,glycan array binding signal (z-score),[37],-0.173
same,glycan array binding signal (z-score),[38],-0.177
same,glycan array binding signal (z-score),[39],-0.169
same,glycan array binding signal (z-score),[40],-0.172
same,glycan array binding signal (z-score),[41],-0.175
same,glycan array binding signal (z-score),[42],-0.172
same,glycan array binding signal (z-score),[43],-0.166
same,glycan array binding signal (z-score),[44],-0.176
same,glycan array binding signal (z-score),[45],-0.175
same,glycan array binding signal (z-score),[46],-0.175
same,glycan array binding signal (z-score),[47],-0.175
